Assay results as given in article PMC5540273 (PLoS ONE, 2017).

How the values were obtained:
Conditions in all cases: concentration: 1 μM, replicates: in singlicate; n = 1
IKK-alpha = tested on: T1, IKK-alpha
T1 construct: gene CHUK

IKK-beta = tested on: T2, IKK-beta
T2 construct: gene IKBKB

IKK-epsilon = tested on: T3, IKK-epsilon
T3 construct: gene IKBKE

INSRR = tested on: INSRR
INSR = tested on: INSR
IRAK1 = tested on: IRAK1
IRAK3 = tested on: IRAK3
IRAK4 = tested on: IRAK4
ITK = tested on: ITK
[1] = tested on: JAK1(JH1domain-catalytic)
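Note: KINOMEscan kinase panel screen.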

| SMILES | %Inh (IKK-alpha) | %Inh (IKK-beta) | %Inh (IKK-epsilon) | %Inh (INSRR) | %Inh (INSR) | %Inh (IRAK1) | %Inh (IRAK3) | %Inh (IRAK4) | %Inh (ITK) | %Inh [1] |
| --- | --- | --- | --- | --- | --- | --- | --- | --- | --- | --- |
| Cn1cc(-c2ccc3c(c2)CCN3C(=O)Cc2cc(F)cc(C(F)(F)F)c2)c2c(N)ncnc21 [GSK2635225] | 0% | 0% | 75% | 0% | 31% | 8% | 0% | 0% | 5% | 9% |
| CCOc1nccc(-c2c(-c3ccc(F)cc3)ncn2C2CCNCC2)n1 [SB-249175] | 0% | 0% | 6% | 4% | 10% | 45% | 11% | 6% | 0% | 29% |
| COc1ccc(NC(=O)c2ccoc2)cc1-c1ccc(C(=O)NCC2CC2)cc1 [GW810437] | 0% | 0% | 0% | 0% | 10% | 6% | 0% | 0% | 4% | 0% |
| CN(C)CCOc1ccc(-c2cc(-c3ccc(Cl)c(O)c3)c(-c3ccncc3)[nH]2)cc1.Cl.Cl [SB-684387] | 9% | 82% | 30% | 0% | 14% | 16% | 0% | 0% | 0% | 20% |
| O=C(O)C(F)(F)F.O=c1[nH]ccc2nc(N[C@@H]3CCNC3)nc(Nc3cc(Cl)cc(Cl)c3)c12 [GSK2188764] | 72% | 44% | 29% | 5% | 36% | 90.1% | 1% | 17% | 17% | 93.5% |
| COc1cccc(-c2nc(-c3ccccc3)[nH]c2-c2ccncc2)c1 [SB-610250] | 33% | 35% | 0% | 0% | 5% | 48% | 0% | 46% | 15% | 23% |
| CCNC(=O)/C=C/c1n[nH]c2cc(Sc3ccccc3C(=O)NC)ccc12 | 26% | 20% | 8% | 34% | 0% | 33% | 9% | 0% | 0% | 0% |
| Cc1ccc(NC(=O)c2ccnc(N3CCCCC3)c2)cc1-c1ccc(C(=O)NCC2CC2)cc1 [GW775610] | 0% | 0% | 0% | 0% | 0% | 0% | 0% | 0% | 51% | 52% |
| Fc1cc(Cl)ccc1Nc1ccnc2cc(-c3ccc(CN4CCOCC4)o3)ccc12 [GW560109] | 43% | 37% | 0% | 5% | 0% | 33% | 27% | 31% | 1% | 0% |
| CCn1c(-c2nonc2N)nc2c(-c3ccccc3)ncc(OCCCN)c21.O=C(O)C(F)(F)F.O=C(O)C(F)(F)F [GSK260205] | 32% | 16% | 3% | 0% | 0% | 29% | 0% | 21% | 14% | 11% |
| Cc1ccc(NC(=O)c2cccc(N3CCCCC3)c2)cc1-c1ccc(C(=O)NCC2CC2)cc1 [GSK1917008] | 54% | 29% | 15% | 4% | 12% | 17% | 11% | 20% | 26% | 0% |
| CN(c1ccc(F)c(NC(=O)c2cccc(OC(C)(C)C#N)c2Cl)c1)c1ccc2nc(NC(=O)C3CC3)sc2n1 | 0% | 0% | 29% | 0% | 0% | 0% | 8% | 0% | 0% | 10% |
| COc1cccc(C2=C(Nc3cccc(O)c3)C(=O)NC2=O)c1 [SB-390771] | 2% | 18% | 40% | 0% | 3% | 29% | 9% | 38% | 10% | 9% |
| O=C(Nc1n[nH]c2nc(-c3cccc(O)c3)ccc12)C1CC1 [SB-711805] | 0% | 0% | 0% | 0% | 0% | 0% | 0% | 0% | 0% | 0% |
| N#CC1(c2cccc(C(=O)Nc3cccc(Oc4ccc5nc(NC(=O)C6CC6)sc5n4)c3)c2)CC1 | 0% | 0% | 0% | 0% | 0% | 0% | 0% | 0% | 0% | 8% |
| Cc1cc(-c2c(-c3ccc(F)cc3)ncn2CCCN2CCOCC2)nc(N)n1 [SB-222517] | 0% | 0% | 0% | 26% | 8% | 0% | 0% | 0% | 6% | 0% |

| SMILES | %Inh (IKK-alpha) | %Inh (IKK-beta) | %Inh (IKK-epsilon) | %Inh (INSRR) | %Inh (INSR) | %Inh (IRAK1) | %Inh (IRAK3) | %Inh (IRAK4) | %Inh (ITK) | %Inh [1] |
| --- | --- | --- | --- | --- | --- | --- | --- | --- | --- | --- |
| COc1cc(Nc2nccc(N3CCC(NC(=O)Nc4ccc5c(c4)OCO5)C3)n2)cc(OC)c1OC (centres unmarked) [GSK1379766] | 27% | 11% | 29% | 0% | 25% | 80% | 85% | 44% | 10% | 12% |
| O=C(Nc1n[nH]c2cc(-c3cccs3)ccc12)C1CC1 [SB-731284] | 57% | 73% | 0% | 0% | 40% | 35% | 9% | 45% | 0% | 0% |
| O=C1NC(=O)C(c2ccccc2Cl)=C1Nc1cccc(Cl)c1 [SB-342409] | 18% | 36% | 0% | 1% | 7% | 28% | 0% | 32% | 14% | 1% |
| c1ccc(Oc2ccc(Nc3ccnc4cc(-c5ccc(CN6CCCCC6)o5)ccc34)cc2)nc1 [GW567143] | 12% | 8% | 0% | 5% | 10% | 24% | 0% | 6% | 10% | 0% |
| Nc1ncc(-c2cn[nH]c2)c2scc(-c3ccc4c(c3)CCN4C(=O)Cc3ccccc3)c12 [GSK2593067] | 0% | 31% | 50% | 24% | 13% | 0% | 25% | 0% | 25% | 2% |
| CN(c1ccc(NC(=O)N2CCN(CCCN3CCOCC3)CC2)cc1)c1ccnc(Nc2ccc(CS(C)(=O)=O)cc2)n1.Cl [GW830899] | 0% | 0% | 0% | 0% | 0% | 0% | 50% | 0% | 0% | 0% |
| N#Cc1cnc2cc(-c3cnc(CNCCN4CCOCC4)s3)ccc2c1Nc1ccc(Oc2ccccc2)cc1 [GW664114] | 29% | 23% | 43% | 0% | 7% | 49% | 0% | 37% | 21% | 10% |
| COc1ccc(C)c(Nc2ccnc(Nc3ccc(-c4cnc[nH]4)cc3)n2)c1.Cl [GW784041] | 0% | 0% | 0% | 0% | 0% | 0% | 35% | 0% | 18% | 100% |
| Cn1cc(-c2cnc(N)c3c(-c4ccc5c(c4)CCN5C(=O)Cc4ccccc4)csc23)cn1 [GSK2593074] | 0% | 0% | 59% | 13% | 12% | 0% | 5% | 0% | 23% | 0% |
| Cc1ccc(C)c(NC(=O)Nc2ccc(C)c(-c3ccc(C(=O)Nc4ccncc4)cc3)c2)c1 [GSK1398473] | 0% | 8% | 0% | 0% | 0% | 5% | 1% | 19% | 13% | 0% |
| Fc1cc(Cl)ccc1Nc1ccnc2cc(-c3ccc(CN4CCSCC4)o3)ccc12 [GW560106] | 31% | 9% | 0% | 0% | 0% | 18% | 7% | 0% | 8% | 11% |
| Cl.Cl.NCC(NC(=O)c1cc(-c2cccnc2)c(-c2ccnc3[nH]ccc23)s1)c1ccccc1 (centres unmarked) [GSK1323434] | 14% | 54% | 21% | 0% | 0% | 76% | 1% | 8% | 10% | 15% |
| CN(C)CCNS(=O)(=O)c1ccc(-c2ccnc3[nH]ccc23)cc1 [GSK977620] | 85% | 98.8% | 2% | 0% | 0% | 55% | 45% | 17% | 54% | 12% |
| Nc1ncc(-c2ccc3nccc(-c4ccncc4)c3c2)cc1S(=O)(=O)N1CCCCC1 [GSK1693850] | 0% | 0% | 12% | 0% | 0% | 39% | 86% | 10% | 12% | 10% |
| COc1cc(Nc2nccc(N3CCC(NS(=O)(=O)c4ccc(NC(C)=O)cc4)CC3)n2)cc(OC)c1OC [GSK1379825] | 24% | 14% | 11% | 0% | 0% | 74% | 85% | 44% | 17% | 20% |
| COc1ccc(C2=C(Nc3cccc(O)c3)C(=O)NC2=O)cc1 [SB-390766] | 26% | 44% | 0% | 0% | 2% | 60% | 0% | 45% | 7% | 58% |
